Assay outcomes (PubChem)
Compounds with a hit are over-represented: about 2.3% of the library has one in this group of screens.
A549 viability – A549 cytotoxicity, counter-screen for Nrf2 inhibitors; A549 ARE-Fluc cells, CellTiter-Fluor viability, 18-24 h; Potency, µM (highest dose often 46 µM), without a hit: at the top dose activity change, negative = cytotoxicity, most hits filed as inhibitors; 0.16% of 390,000 active; note: potency is the fitted concentration of half-maximal effect; % is set by controls: 0 for no effect and ±100 for the full control effect
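A549 ARE-Fluc cells in 5% FBS OPTI-MEM, 5000 cells/well, rested 2 h then exposed to compounds in concentration-response for 18-24 h at 37 °C. Viability by CellTiter-Fluor fluorescence (Ex 405/Em 525) after 30 min; luciferase luminescence (BugLite, 15 min, RT) read afterwards.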
Giardia killer – kills Giardia lamblia; activity change, % at 7.66 µM, hits read low; Giardia lamblia trophozoite viability; 0.15% of 340,000 active; in the data active = activity change below about -80%; inconclusive = between about -30% and that limit;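 note: parasites exposed to compound for two days anaerobically before the ATP read; % is set by controls: 0 for no effect and ±100 for the full control effect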
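Anaerobic 48 hrs incubation at 37 deg C of 100 trophozoites/well with test compounds; ATPLite 1-Step luminescence, 15-30 min RT, reports cellular ATP as viability.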
Nrf2 inh – blocks Nrf2 signaling | Potency, µM (doses to about 46 µM), inactives show top-dose activity change, negative = inhibition, hits mostly inhibitors | A549 ARE-Fluc reporter, luciferase luminescence, 18-24 h | AID 504444 | 2.1% of 360,000 active; note: potency is the fitted concentration of half-maximal effect; % is set by controls: 0 for no effect and ±100 for the full control effect; nearly all actives have a fitted effect of over 60% in size
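Reporter: ARE-Fluc in A549. Exposure: 18-24 h, 37 °C, 5% CO2, 5% FBS OPTI-MEM. Readouts: fluorescent cytotoxicity (CellTiter-Fluor), then luminescent Nrf2 signal after BugLite.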
Apoferritin bind – candidate novel general anesthetic via apoferritin binding; P02791; apoferritin/1-aminoanthracene competitive binding, fluorescence; Potency, µM (titrated, usually from 77.5 µM), without a hit: top-dose activity change, negative = displacement, most hits filed as inhibitors; 0.074% of 350,000 active; AID 485281; note: potency is the fitted concentration of half-maximal effect; % is set by controls: 0 for no effect and ±100 for the full control effect; nearly all actives have a fitted effect of over 20% in size
Target sequence (P02791 2-175 limits assumed): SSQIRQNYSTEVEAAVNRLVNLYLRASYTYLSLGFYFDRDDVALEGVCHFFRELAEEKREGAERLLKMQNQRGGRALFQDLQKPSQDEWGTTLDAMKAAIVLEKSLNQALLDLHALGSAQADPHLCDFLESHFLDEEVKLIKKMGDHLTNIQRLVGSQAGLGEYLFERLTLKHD
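Apoferritin-based anesthetic binding model; compound displacement of fluorescent 1-AMA measured as endpoint fluorescence after 10 minutes at room temperature, scaled to free-ligand and complex controls.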
Nrf2 ARE act – activators of Nrf2 (ARE) signaling | 0.31% of 410,000 active | AID 624171 | AREc32 ARE-luciferase reporter (MCF7-derived line), luminescence, 24 h | Potency, µM (top dose mostly 46.1 µM), without a hit: at the top dose activation, actives largely listed as activators; note: potency is the fitted concentration of half-maximal effect; % of control where 0% means no effect; nearly all actives have a fitted effect of over 65% in size
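Reporter line AREc32 (ARE-Fluc), seeded overnight in OPTI-MEM with 5% FBS; compound pin-transferred, 24 hr at 37 deg C, 5% CO2; luminescent read-out.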
mIDH1 inhibitor – inhibitors of human mutant IDH1 R132H | Potency, µM (series often up to 76.6 µM), for the others: at the top dose activity change, negative = inhibition, most hits filed as inhibitors | O75874 | IDH1-R132H enzyme, NADPH consumption, diaphorase/resazurin fluorescence | 0.093% of 390,000 active; note: potency is the fitted concentration of half-maximal effect; % is set by controls: 0 for no effect and ±100 for the full control effect; nearly all actives have a fitted effect of over 65% in size
Target sequence (O75874 whole entry R132H, stated change not applied): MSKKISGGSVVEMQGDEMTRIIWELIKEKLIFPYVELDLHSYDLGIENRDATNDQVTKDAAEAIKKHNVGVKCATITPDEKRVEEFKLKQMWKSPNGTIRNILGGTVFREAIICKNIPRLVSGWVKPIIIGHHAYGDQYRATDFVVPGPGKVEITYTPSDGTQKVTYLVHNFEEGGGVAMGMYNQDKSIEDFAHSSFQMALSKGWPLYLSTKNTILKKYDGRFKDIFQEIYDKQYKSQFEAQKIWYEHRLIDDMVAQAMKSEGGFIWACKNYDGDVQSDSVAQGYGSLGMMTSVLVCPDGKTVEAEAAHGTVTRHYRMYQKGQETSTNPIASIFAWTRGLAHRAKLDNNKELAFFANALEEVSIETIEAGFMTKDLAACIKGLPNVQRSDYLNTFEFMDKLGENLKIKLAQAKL
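IDH1-R132H (0.5 ug/mL) preincubated 30 min with compound, then NADPH (0.016 mM) and alpha-KG (2 mM) added; 80 min at RT, pH 7.5. Remaining NADPH coupled via diaphorase/resazurin to fluorescence (540/590 nm); concentration-response curves normalized to no-enzyme control.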
An asterisk follows results filed as active; ? = inconclusive; · = no result given; [ ] = dose if it differs, or a comment. Unless noted, calls come from the whole dose curve; as a rule, active = well fitted curve in the direction sought with a large enough effect; inconclusive = small, poorly fitted or top-dose-only effect, or another doubt; inactive = no such curve, though single readings can be large; an effect the other way counts as inactive or inconclusive.

SMILES	A549 viability	Giardia killer	Nrf2 inh	Apoferritin bind	Nrf2 ARE act	mIDH1 inhibitor
Cc1ccc(Cl)cc1NC(=S)NCCCSC1CCCCC1	?	-12	26µM*	-8%	3%	4%
O=C(NCC(c1cccnc1)N1CCN(c2ccc(F)cc2)CC1)c1ccccc1 (stereo unspecified)	-2%	2	-6%	-10%	0%	1%
ON=C1c2ccccc2-c2ccc(F)cc21	6%	-2	5%	·	5%	5%
Cn1nnnc1Sc1ncnc2scc(-c3cccc(F)c3)c12	?	26	?	·	?	·
COc1ccc(-c2nc(Cn3c(SCc4ccc(F)cc4)nc4cccnc43)c(C)o2)cc1	?	·	18µM*	5%	0%	-13%
CN1C(=O)C(C)(C)c2cc(S(=O)(=O)NCc3ccc(C(=O)Nc4ccc(Cl)cc4)cc3)ccc21	-15%	·	18µM*	3%	5%	-11%
CCNC(=S)N/N=C/c1cc(C)ccc1C	4%	4	1%	-4%	12%	11%
CCOC(=O)c1cccc(NC(=O)c2cc3cc4cc(OC)ccc4nc3s2)c1	?	·	23µM*	-1%	0%	0%
CCn1c(=O)cc(SCC(=O)NCCc2cc(OC)ccc2OC)c2ccccc21	-12%	·	-15%[9.27 µM]	-12%	0%	-7%
O=S(=O)(c1ccccc1Cl)N1CCN(c2nc(-c3cccs3)nc3ccccc23)CC1	-2%	-5	3%	·	·	·
CC(=O)N1CCc2c(sc3c2c(=O)n(-c2cccc(Cl)c2)c(=O)n3Cc2ccc(F)cc2Cl)C1	-7%	·	·	-1%	0%	-18%
Cc1ccc(CON=C2CCN(c3ncc(C(F)(F)F)cc3Cl)CC2)cc1	15%	2	-16%	-16%	0%	7%
COc1ccc(C(=O)Cn2nnc(-c3ccccc3NC(=O)c3ccco3)n2)cc1	?	-24	18µM*	-16%	1%	0%
Cc1nn(-c2ccccc2)c2sc(C(=O)Nc3ccc(Cl)cc3Cl)cc12	-1%	·	-5%	3%	4%	·
Nc1nc(CSC(=S)N2CCN(c3ccccc3)CC2)nc(Nc2ccc(F)cc2)n1	-3%	-6	21µM*	-15%	4%	1%
Clc1ccccc1-c1nnc(SCc2nc(-c3ccccc3)no2)n1-c1ccccc1	-29%	·	15µM*	31%	-1%	·
COc1ccc(S(=O)(=O)N2CCCCC2)cc1NC(=O)c1ccc([N+](=O)[O-])o1	-9%	-95*	9%	-10%	2%	-12%
CCC(C)c1ccc(OCC(=O)Nc2cccc(-c3nc4ncccc4o3)c2)cc1 (stereo unspecified)	-7%	·	?	?	-2%	22%
N#CC1=C(N)C2=CCCC[C@H]2[C@H](c2ccccc2)C1(C#N)C#N	2%	-6	-17%	44%	3%[9.22 µM]	23µM*
COc1ccccc1CN=c1c([N+](=O)[O-])nn(-c2ccc3c(c2)OCCO3)n1O	-6%	-90*	?	-11%	4%	-6%
COc1ccccc1CNC(=O)c1ccc(N2CCCC2)c(NC(=O)NCCC(C)C)c1	10%	·	·	8%	-1%	-28%
O=C(Nc1nnc(-c2cccs2)o1)c1ccc(S(=O)(=O)N2CCOCC2)cc1	-12%	5	?	-7%	0%	-7%
Oc1ccccc1C1C=C(c2ccc3c(c2)OCO3)NC(c2ccc(Br)cc2)N1 (stereo unspecified)	-1%	-9	1%	·	·	·
COCCn1c(C)cc(C(=O)COC(=O)c2[nH]c(C)c(C(C)=O)c2C)c1C	-14%	7	23µM*	·	2%	7%
CC(=O)c1ccc(N2CCN(C(=O)Nc3ccc(F)cc3)CC2)cc1	·	·	·	-11%	·	·
SMILES	A549 viability	Giardia killer	Nrf2 inh	Apoferritin bind	Nrf2 ARE act	mIDH1 inhibitor
CCOCCc1nn2c(=O)cc(COC(=O)c3ccccc3OC)nc2s1	1%	·	?	-19%	3%	9%
O=C(CCl)N(c1ccccc1)C1CCS(=O)(=O)C1 (stereo unspecified)	?	5	23µM*	-5%	-3%	3%
O=C1CC(c2ccco2)CC(O)=C1C=Nc1cc(Cl)ccc1O (stereo unspecified)	-8%	-5	?	-20%	10µM*	13%
CC(C)C[C@@H]1Cc2[nH][nH]c(=O)c2[C@H](C(C)C)O1	·	·	·	·	7%	·
O=S(=O)(c1c(F)cccc1F)N1CCN(S(=O)(=O)c2c(F)cccc2F)CC1	-4%	·	?	·	·	·
CCc1ccc(NC(=O)C2=CC(c3ccc(OC)c(OC)c3)=NS(=O)(=O)N2C)cc1	-20%	-1	23µM*	-9%	0%	-7%
CCOC(=O)c1ccc(N2C(=O)c3[nH]nc(-c4ccc(C)cc4)c3C2c2ccc(O)cc2)cc1 (stereo unspecified)	-25%	·	21µM*	-11%	-2%	-7%
COc1ccc(S(=O)(=O)N2CCC(C(=O)Nc3ccc4c(c3)OCCO4)CC2)cc1OC	2%	20	21µM*	-13%	0%	4%
COc1ccc(CNC(=O)c2cc3oc4ccccc4c3n2C)cc1OC	-14%	·	?	-14%	4%	-6%
Cc1cccc(-c2nc(CCNC(=O)Cc3ccccc3)cs2)c1	15%	·	·	-8%	2%	-9%
COc1ccccc1NC(=O)c1sc(Cl)nc1C	-3%	-11	6%	-8%	11µM*	-3%
CC1=NN(c2nc3ccccc3[nH]2)C(=O)C1Cc1ccccc1 (stereo unspecified)	-27%	-23	23µM*	-11%	7%	-1%
CCS(=O)(=O)c1nc(S(=O)(=O)c2ccc(Cl)cc2)c(N2CCOCC2)s1	5%	-2	-10%	-1%	?	0%
COc1ccc(NC(=O)C2CCN(S(=O)(=O)c3ccccc3)CC2)cc1	-6%	35	-12%	-4%	-1%	0%
O=C1NC(c2ccccc2)=N/C1=C/c1ccco1	-11%	-4	?	-13%	4µM*	-5%
Cc1cc(C)cc(S(=O)(=O)N2CCN(c3nc(-c4cccs4)nc4ccccc34)CC2)c1	-3%	5	-7%	·	·	·
CCN1/C(=C/c2ccc3cc(C)ccc3[n+]2CC)Sc2ccc3sccc3c21	?	-4	6.5µM*	·	-1%	6%
O=C(CCN1CCCCC1)c1ccc2c(c1)OCCO2	4%	-1	6%	-8%	18µM*	2%
